Test results published in publication PMC4336329 (PLoS ONE, 2015).
About 14,000 (4.5%) of roughly 310,000 compounds showed an effect of 50% or more. Effects have a minus sign here. Many of the other results were omitted from the sample, so strong results are more common in it than they were.

biological target: human ether-à-go-go-related gene (hERG) potassium channel (human, UniProt Q12809); experiment: primary screen, population patch clamp on CHO cells stably expressing hERG; higher = less effect of the substance
Description: Briefly, Chinese hamster ovary (CHO) cells stably expressing the hERG channel were dislodged from tissue culture flasks and dispensed into PPC plates. […] During the recording, background leak currents were estimated by a 100 ms step to -80 mV from an initial holding potential of -70 mV and subtracted from the subsequent current measurement. The campaign was conducted in two phases using slight differences in recording protocol. In the first phase, the initial voltage pulse used a 100 ms step to -30 mV from a holding potential of -70 mV, a 2 s conditioning step to +25 mV, and a 2 s test step to -30 mV. During the second phase of the screen, the potential during the conditioning step was raised to +45 mV. In both phases of the campaign, a secondary voltage pulse was applied using the same parameters as the second phase initial pulse. The initial and secondary pulses were applied in the absence of compound, and upon application of 1 μM and 10 μM test concentrations. […]
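Note: peak tail current of the secondary pulse compared with the same well before compound.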

Chain of human ether-à-go-go-related gene (hERG) potassium channel (Q12809 whole entry, looked up): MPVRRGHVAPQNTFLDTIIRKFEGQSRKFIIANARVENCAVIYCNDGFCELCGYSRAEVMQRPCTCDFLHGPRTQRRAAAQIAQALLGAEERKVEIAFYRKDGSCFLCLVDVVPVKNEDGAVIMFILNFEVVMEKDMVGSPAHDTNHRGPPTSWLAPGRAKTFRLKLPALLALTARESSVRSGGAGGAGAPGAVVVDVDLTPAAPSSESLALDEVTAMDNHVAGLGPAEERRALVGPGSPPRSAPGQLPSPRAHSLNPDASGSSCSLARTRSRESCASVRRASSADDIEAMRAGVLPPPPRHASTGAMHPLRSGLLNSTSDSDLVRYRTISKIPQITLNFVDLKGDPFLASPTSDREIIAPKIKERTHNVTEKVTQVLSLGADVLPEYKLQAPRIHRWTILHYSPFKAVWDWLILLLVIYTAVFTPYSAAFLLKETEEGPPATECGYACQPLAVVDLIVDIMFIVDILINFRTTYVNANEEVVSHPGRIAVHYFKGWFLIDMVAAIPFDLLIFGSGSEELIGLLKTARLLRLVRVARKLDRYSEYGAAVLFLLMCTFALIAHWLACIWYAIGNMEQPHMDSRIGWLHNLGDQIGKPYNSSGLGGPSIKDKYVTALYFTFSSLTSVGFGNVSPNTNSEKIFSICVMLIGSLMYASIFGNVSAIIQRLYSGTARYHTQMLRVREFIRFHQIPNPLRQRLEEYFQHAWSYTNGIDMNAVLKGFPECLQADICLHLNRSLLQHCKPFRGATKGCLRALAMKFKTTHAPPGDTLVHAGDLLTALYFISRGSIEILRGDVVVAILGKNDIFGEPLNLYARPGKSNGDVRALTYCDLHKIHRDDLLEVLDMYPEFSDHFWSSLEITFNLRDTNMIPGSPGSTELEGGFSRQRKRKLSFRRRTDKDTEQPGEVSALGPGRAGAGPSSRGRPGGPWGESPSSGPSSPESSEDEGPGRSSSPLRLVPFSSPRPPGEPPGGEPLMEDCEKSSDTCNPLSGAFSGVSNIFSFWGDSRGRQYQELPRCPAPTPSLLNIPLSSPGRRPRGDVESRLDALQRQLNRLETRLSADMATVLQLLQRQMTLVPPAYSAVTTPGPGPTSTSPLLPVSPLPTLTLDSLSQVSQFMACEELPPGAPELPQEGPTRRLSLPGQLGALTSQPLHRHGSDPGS

Point of comparison: `CC(C)c1ccc(/C=N/NC(=O)C(=O)NCCCN2CCOCC2)cc1`, “hERG current change (%, negative = inhibition) at 10uM” value -20.6%. Against it:
- CCOC(=O)C1CCN(C(=O)c2sc3nc(C)nc(N4CCC(C)CC4)c3c2C)CC1 — lower, -52.7%
- CCOC(=O)C1CCN(C(=O)c2sc3ncnc(N4CCC(C)CC4)c3c2C)CC1 — lower, -73.2%
- Cc1c(C(=O)N2CCN(c3ccccc3)CC2)sc2ncnc(N3CCC(C)CC3)c12 — lower, -29.9%
- Cc1c(C(=O)N2CCC(Cc3ccccc3)CC2)sc2ncnc(N3CCC(C)CC3)c12 — higher, 8.19%
- CCN1CCN(C(=O)c2sc3nc(C)nc(N4CCC(C)CC4)c3c2C)CC1 — higher, -8.16%
- CCOC(=O)C1CCCN(C(=O)c2sc3nc(C)nc(N4CCOCC4)c3c2C)C1 (stereo not drawn) — higher, -3.42%
- Cc1nn(-c2nnc(NC3CCCCC3)nn2)c(C)c1Br — higher, 10.8%
- OC1(c2ccccc2F)CCN(Cc2nnnn2Cc2ccc(F)cc2)CC1 — higher, 8.52%
- C/C(N)=C(/C#N)C(=O)CSc1nc2cc(Cl)ccc2c(=O)n1Cc1ccco1 — higher, 16.8%
- CC1(C)CC(=O)C2=C(C1)OC(/N=C/N1CCOCC1)=C(C#N)C2c1ccccc1 (stereo not drawn) — higher, -11%
- CCOc1cccc(OCCn2cnc3ccccc3c2=O)c1 — higher, 5.84%
- Cn1c(=O)c2c(nc(N3CCOCC3)n2C)n(C)c1=O — higher, -4.44%
- Cn1c(=O)c2c(nc(N3CCN(c4ccc([N+](=O)[O-])cc4)CC3)n2C)n(C)c1=O — lower, -76.2%
- Cn1c(=O)c2c(ncn2CC(=O)N2CCN(c3ccc([N+](=O)[O-])cc3)CC2)n(C)c1=O — lower, -72%
- Cn1c(=O)c2c(nc(N3CCCC3)n2C)n(C)c1=O — higher, 10%
- Cn1c(=O)c2c(ncn2CC(=O)N2CCN(c3ccccc3)CC2)n(C)c1=O — higher, 0.318%
- Cc1cccc(N2CCN(C(=O)Cn3cnc4c3c(=O)n(C)c(=O)n4C)CC2)c1C — lower, -26%
- Cn1c(=O)c2c(ncn2CC(=O)N2CCN(c3cccc(Cl)c3)CC2)n(C)c1=O — lower, -64.2%
- COc1ccc(N2CCN(C(=O)Cn3cnc4c3c(=O)n(C)c(=O)n4C)CC2)cc1 — higher, 5.48%
- Cn1c(=O)c2c(ncn2CC(=O)N2CCN(c3ccc(F)cc3)CC2)n(C)c1=O — lower, -23.4%
- Cc1ccc(C(=O)c2ccccc2C(=O)O)s1 — higher, -1.28%
- COc1cccc(N2CCN(C3C4CC5CC(C4)CC3C5)CC2)c1 (stereo not drawn) — higher, 2.54%
- CC(=O)Nc1nc(NC(=O)/C=C/c2ccccc2)n(-c2ccccc2)n1 — higher, -1.34%
- COC(CNC(=O)c1ccc2c(c1)ncn2C1CCCCCC1)OC — higher, 4.09%
- COc1ccc(-c2noc(C3CCCN(C(=O)c4cccs4)C3)n2)cc1 (stereo not drawn) — lower, -21.1%
- COc1ccc(-c2noc(C3CCCN(C(=O)c4ccc(F)cc4)C3)n2)cc1 (stereo not drawn) — lower, -35.3%
- O=C(c1ccc(F)cc1)N1CCCC(c2nc(-c3cccs3)no2)C1 (stereo not drawn) — higher, -18.5%
- O=C(c1ccc(F)cc1)N1CCCC(c2nc(-c3ccncc3)no2)C1 (stereo not drawn) — lower, -65.6%
- O=C(c1cccs1)N1CCCC(c2nc(-c3ccc(F)cc3)no2)C1 (stereo not drawn) — lower, -51.7%
- O=C(c1c(F)cccc1F)N1CCCC(c2nc(-c3ccc(F)cc3)no2)C1 (stereo not drawn) — higher, -6.69%
- CCN1C(=O)c2cccc3c(S(=O)(=O)NCC4CCCO4)ccc1c23 (stereo not drawn) — higher, 1.95%
- COCCNC(=O)C(c1cccc(OC)c1)N(C(=O)Cn1nnc2ccccc21)c1cccnc1 (stereo not drawn) — higher, 7.66%
- COCC1CCCCN1C(=O)c1ccc(OC2CCN(Cc3ccccn3)CC2)cc1 (stereo not drawn) — higher, 1.34%
- CC(=O)Nc1cc(NC(C)=O)cc(-c2nc3ccccc3[nH]2)c1 — higher, 3.84%
- COc1ccc(/C=C(\NC(=O)c2ccc(C)cc2)C(=O)NCCCN2CCOCC2)cc1OC — higher, 19.9%
- Cc1ccc(C(=O)N/C(=C\c2ccc(C(C)C)cc2)C(=O)NCCCN2CCOCC2)cc1 — lower, -72.3%
- Cc1ccc(C(=O)N/C(=C/c2ccc(C(C)C)cc2)C(=O)NCCCN2CCOCC2)cc1 — lower, -65.8%
- CC(C)c1ccc(NC2CCCN(C(=O)c3n[nH]c4c3CCC4)C2)cc1 (stereo not drawn) — higher, 5.38%
- C=CCN(c1ccccc1C(=O)O)S(=O)(=O)c1ccc(NC(=O)OC)cc1 — higher, 4.39%
- CC1CCCCC1NC(=O)CN(C)S(=O)(=O)c1cccc2cccnc12 (stereo not drawn) — higher, -0.115%
- COc1cccc(SCC(=O)N2CCN(c3ccccc3)CC2)c1 — higher, -1.23%
